Experimental data published in PubChem BioAssay AID1159580 (chemical genetic matrix, 2015).
About 2,000 (36%) of roughly 5,500 compounds were called active. Roughly 18% stayed inconclusive and do not appear here. No stated cut-off is given here; in the data, active means normalized growth mostly below about 0.91 (no sharp cut-off); inconclusive means no clear call, values can overlap the other calls; inactive means mostly above about 0.92. The list shows a part of the results.

Assay: chemical genetic growth profiling, strain panel (AID 1159580);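 further: tested at 20 µM; growth read once vehicle control cultures reached saturation at 30 °C; 1 = growth at the plate median or of vehicle wells; lower values mean less growth of the strain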
Conditions: growth OD
[1] = S. cerevisiae deletion strains, locus YAL013W, strain DEP1, hits give low values
[2] = S. cerevisiae deletion strains, locus YBR229C, strain ROT2, hits give low values
[3] = S. cerevisiae deletion strains, locus YDL101C, strain DUN1, hits give low values
[4] = S. cerevisiae deletion strains, locus YDL134C, strain PPH21, hits give low values
[5] = S. cerevisiae deletion strains, locus YDR150W, strain NUM1, hits give low values
[6] = S. cerevisiae deletion strains, locus YEL061C, strain CIN8, hits give low values
[7] = S. cerevisiae deletion strains, locus YGR078C, strain PAC10, hits give low values
[8] = S. cerevisiae deletion strains, locus YHR030C, strain SLT2, hits give low values
[9] = S. cerevisiae deletion strains, locus YHR087W, strain rtc3, hits give low values
[10] = S. cerevisiae deletion strains, locus YJR043C, strain POL32, hits give low values
[11] = S. cerevisiae deletion strains, locus YJR075W, strain HOC1, hits give low values
[12] = S. cerevisiae deletion strains, locus YLR039C, strain RIC1, hits give low values
[13] = S. cerevisiae deletion strains, locus YLR058C, strain SHM2 (second series), hits give low values
[14] = S. cerevisiae deletion strains, locus YLR085C, strain ARP6, hits give low values
[15] = S. cerevisiae deletion strains, locus YLR262C, strain YPT6, hits give low values
[16] = S. cerevisiae deletion strains, locus YML094W, strain GIM5, hits give low values
[17] = S. cerevisiae deletion strains, locus YMR219W, strain ESC1, hits give low values
[18] = S. cerevisiae deletion strains, locus YMR263W, strain SAP30, hits give low values
[19] = S. cerevisiae deletion strains, locus YNL128W, strain TEP1, hits give low values
[20] = S. cerevisiae deletion strains, locus YNL153C, strain GIM3, hits give low values
[21] = S. cerevisiae deletion strains, locus YNL298W, strain CLA4 (second series), hits give low values
[22] = S. cerevisiae deletion strains, locus YNL322C, strain KRE1, hits give low values
[23] = S. cerevisiae deletion strains, locus YNR030W, strain Alg12, hits give low values
[24] = S. cerevisiae deletion strains, locus YPL055C, strain LGE1, hits give low values
[25] = S. cerevisiae deletion strains, locus YPL241C, strain CIN2, hits give low values
[26] = S. cerevisiae deletion strains, locus YPR135W, strain CTF4, hits give low values
[27] = S. cerevisiae deletion strains, locus YMR307W, strain GAS1, hits give low values

Measured: normalized growth

COc1ccc(N=Cc2ccccc2O)cc1
inactive: [1] 0.993 | [2] 0.99 | [3] 0.991 | [4] 1.01 | [5] 0.952 | [6] 0.991 | [7] 0.995 | [8] 0.879 | [9] 0.969 | [10] 0.956 | [11] 0.967 | [12] 0.841 | [13] 0.988 | [14] 0.999 | [16] 0.978 | [17] 0.976 | [18] 0.963 | [19] 0.986 | [20] 1.01 | [21] 0.975 | [22] 0.985 | [23] 0.973 | S. cerevisiae deletion strains, locus YOL006C, strain TOP1, hits give low values 0.819 | [24] 0.912 | [25] 0.977 | [26] 0.86 | S. cerevisiae strains, strain wild type, hits give low values 0.977
active: [15] 0.813

COc1ccc(C=Nc2ccc(O)cc2)cc1
inactive: [1] 0.999 | [2] 1.01 | S. cerevisiae deletion strains, locus YCL061C, strain MRC1, hits give low values 0.979 | [3] 1.03 | [4] 1.03 | [5] 0.975 | [6] 1.05 | [7] 0.996 | [8] 1.04 | [9] 0.998 | [10] 0.99 | [11] 1.04 | S. cerevisiae deletion strains, locus YKL190W, strain CNB1, hits give low values 1.02 | [12] 0.936 | [13] 1.02 | [14] 1.03 | [15] 0.931 | [16] 1.01 | [17] 0.996 | [18] 1.02 | [27] 1.15 | [19] 1.02 | [20] 1.01 | [21] 1.04 | [22] 0.994 | [23] 1.01 | [24] 1.04 | [25] 0.987 | [26] 0.995

CCCN(CCC)CCc1c[nH]c2ccc(C(N)=O)cc12
inactive: S. cerevisiae deletion strains, locus YAL040C, strain CLN3, hits give low values 1.07 | S. cerevisiae deletion strains, locus YCL061C, strain MRC1 (second series), hits give low values 0.996 | S. cerevisiae deletion strains, locus YDR363W, strain ESC2, hits give low values 0.981 | S. cerevisiae deletion strains, locus YER002W, strain NOP16, hits give low values 0.991 | [18] 0.988 | [27] 1 | S. cerevisiae deletion strains, locus YNL175C, strain NOP13, hits give low values 1.05 | S. cerevisiae deletion strains, locus YNL197C, strain WHI3, hits give low values 1.02 | S. cerevisiae deletion strains, locus YNL224C, strain SQS1, hits give low values 0.994 | [22] 0.95 | S. cerevisiae deletion strains, locus YOR083W, strain WHI5 (second series), hits give low values 1.01 | [25] 0.988

CC(=O)O[C@H]1CC[C@]2(C)C3=CC(=O)[C@@]4(C)C(C[C@@H]5OC6(OCC(C)CC6Br)[C@@H](C)[C@@H]54)C3CC[C@H]2C1 (stereo partly drawn)
inactive: [1] 1.01 | S. cerevisiae deletion strains, locus YBR021W, strain FUR4, hits give low values 0.964 | [2] 0.99 | S. cerevisiae deletion strains, locus YCL029C, strain bik1, hits give low values 0.994 | S. cerevisiae deletion strains, locus YDL035C, strain GPR1, hits give low values 1.01 | S. cerevisiae deletion strains, locus YDL074C, strain BRE1, hits give low values 1.01 | [3] 0.989 | S. cerevisiae deletion strains, locus YDL185W, strain tfp1, hits give low values 0.988 | S. cerevisiae deletion strains, locus YDL192W, strain arf1, hits give low values 0.995 | S. cerevisiae deletion strains, locus YDR101C, strain arx1, hits give low values 1.02 | S. cerevisiae deletion strains, locus YDR162C, strain NBP2, hits give low values 1.01 | S. cerevisiae deletion strains, locus YDR318W, strain mcm21, hits give low values 0.997 | S. cerevisiae deletion strains, locus YDR388W, hits give low values 0.994 | S. cerevisiae deletion strains, locus YDR502C, strain sam2, hits give low values 0.995 | S. cerevisiae deletion strains, locus YER110C, hits give low values 0.986 | S. cerevisiae deletion strains, locus YER155C, strain BEM2, hits give low values 0.987 | S. cerevisiae deletion strains, locus YER167W, strain BCK2, hits give low values 0.996 | S. cerevisiae deletion strains, locus YGL078C, strain dbp3, hits give low values 0.982 | S. cerevisiae deletion strains, locus YGL086W, strain mad1, hits give low values 1.01 | S. cerevisiae deletion strains, locus YGL248W, strain PDE1, hits give low values 0.995 | S. cerevisiae deletion strains, locus YGR135W, strain pre9, hits give low values 0.973 | S. cerevisiae deletion strains, locus YGR229C, strain SMI1, hits give low values 1.03 | S. cerevisiae deletion strains, locus YGR252W, strain gcn5, hits give low values 0.986 | [8] 0.992 | S. cerevisiae deletion strains, locus YHR079C, strain IRE1 (second series), hits give low values 0.984 | S. cerevisiae deletion strains, locus YHR094C, strain hxt1, hits give low values 0.973 | S. cerevisiae deletion strains, locus YHR129C, strain ARP1, hits give low values 0.995 | S. cerevisiae deletion strains, locus YHR200W, strain rpn10, hits give low values 0.984 | S. cerevisiae deletion strains, locus YIL066C, strain RNR3, hits give low values 1 | S. cerevisiae deletion strains, locus YIL073C, strain SPO22, hits give low values 1.01 | S. cerevisiae deletion strains, locus YIL125W, strain kgd1, hits give low values 0.994 | S. cerevisiae deletion strains, locus YIR030C, strain dcg1, hits give low values 0.996 | S. cerevisiae deletion strains, locus YJL095W, strain BCK1, hits give low values 0.994 | S. cerevisiae deletion strains, locus YJL134W, strain LCB3, hits give low values 0.993 | S. cerevisiae deletion strains, locus YJL168C, strain set2, hits give low values 0.994 | S. cerevisiae deletion strains, locus YJL187C, strain SWE1 (second series), hits give low values 0.981 | [10] 1.02 | [11] 0.995 | S. cerevisiae deletion strains, locus YKL009W, strain mrt4, hits give low values 1.01 | S. cerevisiae deletion strains, locus YKL068W, hits give low values 0.996 | S. cerevisiae deletion strains, locus YKR001C, strain vps1, hits give low values 0.989 | [12] 0.987 | S. cerevisiae deletion strains, locus YLR058C, strain SHM2, hits give low values 0.995 | S. cerevisiae deletion strains, locus YLR102C, strain apc9, hits give low values 0.993 | [15] 1.04 | S. cerevisiae deletion strains, locus YLR268W, strain sec22, hits give low values 0.995 | S. cerevisiae deletion strains, locus YLR330W, strain CHS5, hits give low values 0.997 | S. cerevisiae deletion strains, locus YLR371W, strain rom2, hits give low values 0.99 | S. cerevisiae deletion strains, locus YLR418C, strain cdc73, hits give low values 0.991 | S. cerevisiae deletion strains, locus YML016C, strain PPZ1, hits give low values 0.982 | S. cerevisiae deletion strains, locus YML032C, strain rad52, hits give low values 0.995 | S. cerevisiae deletion strains, locus YML124C, strain tub3, hits give low values 0.988 | S. cerevisiae deletion strains, locus YMR078C, strain ctf18, hits give low values 0.993 | S. cerevisiae deletion strains, locus YMR223W, strain ubp8, hits give low values 0.993 | [27] 0.981 | S. cerevisiae deletion strains, locus YNL067W, strain RPL9B, hits give low values 0.98 | [20] 0.993 | S. cerevisiae deletion strains, locus YNL233W, strain BNI4, hits give low values 1.01 | S. cerevisiae deletion strains, locus YNL250W, strain rad50, hits give low values 0.989 | S. cerevisiae deletion strains, locus YNL271C, strain bni1, hits give low values 0.993 | S. cerevisiae deletion strains, locus YNL298W, strain CLA4, hits give low values 0.99 | S. cerevisiae deletion strains, locus YNL307C, strain MCK1, hits give low values 0.993 | S. cerevisiae deletion strains, locus YNR052C, strain pop2, hits give low values 0.983 | S. cerevisiae deletion strains, locus YOL012C, strain htz1 0.79 | S. cerevisiae deletion strains, locus YOL147C, strain pex11, hits give low values 0.997 | S. cerevisiae deletion strains, locus YOR061W, strain CKA2, hits give low values 0.992 | S. cerevisiae deletion strains, locus YOR069W, strain VPS5, hits give low values 0.992 | S. cerevisiae deletion strains, locus YOR136W, strain idh2, hits give low values 0.991 | S. cerevisiae deletion strains, locus YOR144C, strain elg1, hits give low values 0.989 | S. cerevisiae deletion strains, locus YOR184W, strain ser1, hits give low values 1.01 | S. cerevisiae deletion strains, locus YOR316C, strain cot1, hits give low values 0.99 | [25] 0.999 | S. cerevisiae deletion strains, locus YPR119W, strain clb2, hits give low values 0.991 | S. cerevisiae deletion strains, locus YPR141C, strain kar3, hits give low values 0.99 | S. cerevisiae deletion strains, locus YPR163C, strain tif3, hits give low values 0.992 | S. cerevisiae deletion strains, locus YPR167C, strain met16, hits give low values 0.992 | S. cerevisiae deletion strains, strain wtn01, hits give low values 1.01
active: S. cerevisiae deletion strains, locus YKL085W, strain MDH1 (second series), hits give low values 1.13 [resistant] | S. cerevisiae deletion strains, locus YKL085W, strain MDH1, hits give low values 1.13 [resistant]
